This passage reports growth results from PubChem BioAssay (NCI).

Where “and” joins values, the source holds several entries; their conditions need not be identical. Equal values may be shown once. The panel holds about 83,000 compounds, 20% with a hit somewhere; the sample as a whole holds those more often.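 48-hour exposure, single concentration, 96-well plates; percent growth endpoint where 0 means no net growth. Active: below 10.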 Values without a mark were called inactive. Calls of active or inactive are those of the source.

For the experiment, the system named is MDA-MB-468 breast. Briefly: NCI-60 one-dose screen, 48 h (100 = growth as untreated, 0 = no growth, -100 = all killed). Conditions: 10 µM unless noted.
Regarding `O=C(O)/C=C\C(=O)N1C/C(=C\c2ccccc2Cl)C(=O)/C(=C/c2ccccc2Cl)C1`, the growth is -75.2% (active).
`CCC(C)C1(C2CCCC2)NC(=O)NC1=O` (stereo not given): the growth was 115% and 121%.
As for `COc1ccc(-n2nc(C)c3c(Nc4ccc(NC(=O)Nc5c(Cl)cccc5Cl)cc4)ncnc32)cc1`, the figure is 27.9%.
Take `Cc1ccc(NC(=S)N2CCOCC2)cc1C`: the growth was 83.5%.
For `O=C(NCCCNc1cc(-c2cn(-c3ccccc3)nc2-c2cccc(O)c2)ccn1)Nc1cc(C(F)(F)F)cc(C(F)(F)F)c1` the value was 70.4%; for `COc1ccc(-c2ccc(-c3ccc(C(=N)N)cn3)s2)cc1Cl`, -68.5% (active); for `O=C(Cc1cccc2ccccc12)N/N=C/c1ccc2c(c1)CCC2`, 72.3%.
For `C=CCNc1ccc2c3c(cccc13)C(=O)N(CC=C)C2=O` the value was 60.3%.
For `C[C@H]1[C@H](C)CC[C@]2(COC(=O)CCC(=O)O)CC[C@]3(C)C(=CC[C@@H]4[C@@]5(C)CCCNC(C)(C)[C@@H]5CC[C@]43C)[C@H]12` the value was 69% [100 µM]; for `NC(=O)c1ccc(Br)o1`, 103%.
Turning to `C=CC[C@]1(O)CC[C@H]2[C@@H]3CCc4cc(O)ccc4[C@H]3CC[C@@]21C`, the growth is 87.4%.
As for `COc1ccc(-c2nc(SC)nc(N3CCOCC3)c2C#N)cc1`, the growth is 101%.
As for `O=C(/C(=C(\C(=O)c1ccccc1)c1ccccc1)c1ccccc1)c1ccccc1`, the figure is 47.9%.
Consider `COc1ccc2c(c1)C(C)Cc1c(N(C)C)ncnc1N2C` (stereo not given), for which the growth is 29.9%.
For `COc1cc(C2C(C#N)=C(N)Oc3cc(O)ccc32)cc(OC)c1OC` (stereo not given) the value was -16% (active); for `COc1ccc2c(c1)c(-c1nc(-c3c[nH]c4ncccc34)cs1)cn2CCO`, 1.57% (active); for `CCN(CC)CCCCCNc1cc(OC(=O)c2ccc(Cl)cc2)cc2cccnc12`, 71.6%.
As for `Nc1ccc(S(=O)(=O)c2ccc(Cl)cc2)cc1`, the figure is 91.7%.
As for `Cc1cc(N2CCCCC2)nc(N(CCNc2ccnc3cc(Cl)ccc23)Cc2ccco2)n1`, the growth is -0.362% (active).
As for `CCOC(=O)C1=C(c2ccccc2)N=c2s/c(=C/c3ccc(Br)cc3)c(=O)n2C1c1ccc(O)cc1` (stereo not given), the figure is 83.7%; as for `Cc1ccccc1C1CC(=O)c2ccccc2C1C` (stereo not given), 83%; as for `O=C1[C@@H]2Cc3c([nH]c4ccccc34)[C@@H](c3ccc(Cl)cc3)N2C(=O)CN1C1CCN(Cc2ccccc2)CC1`, 49.5%.
As for `NS(=O)(=O)c1ccc(CCN2C(=O)/C(=C\c3ccc(Cl)cc3)C=C2c2ccc(Oc3ccccc3)cc2)cc1`, the growth is 76.7%.
For `O=C(Cc1nc2ccc([N+](=O)[O-])cc2nc1CC(=O)c1ccccc1)c1ccccc1` the value was 68.9%; for `COc1cc(-c2nn(-c3ccc(NC(=O)Nc4cc(C(F)(F)F)cc(C(F)(F)F)c4)cc3)cc2-c2ccncc2)ccc1Cl`, -15.2% (active); for `CS(=O)(=O)c1ccc2c(c1)c1c(n2S(=O)(=O)c2ccc(Cl)cc2)CCCC1`, 42.3%.
For `COc1cccc(N=CNc2cccc(OC)c2)c1` the value was 107%; for `CC(=O)C1=C(C)NC(NNc2ccccc2)=NC1c1ccc([N+](=O)[O-])cc1` (stereo not given), 92.3%; for `COc1ccc(-c2cc(-c3ccc(Cl)cc3)c(C#N)c(=O)n2CCCCC(=O)NO)cc1`, 72.6%.
As for `Cc1ccc(-c2csc(NC(=O)CSc3nc(-c4ccccc4)cc(=O)[nH]3)n2)cc1`, the figure is 108%.
For `COc1ccc(NC(=O)Nc2ccc(-c3cccnc3)cc2N2CCC(CO)CC2)cc1`, the growth was 42.5%.
For `C=C1C(=O)O[C@@H]2C[C@@H](C)[C@H](OC)CC(=O)[C@](C)(OC(C)=O)C[C@H](OC(=O)/C(C)=C\C)[C@@H]12` the value was 54.5%; for `Clc1cc(Cl)c(OCC#CI)cc1Cl`, -26% (active); for `NC(N)=Nc1ccc(Nc2cccc(Oc3ccc(Cl)c(C(F)(F)F)c3)c2)cn1`, 8.19% (active).
Turning to `CC(=O)Oc1ccccc1C(=O)/C=C/c1cccc([N+](=O)[O-])c1`, the growth is 61.2%.
As for `O=C(C[n+]1cccc2ccccc21)c1ccc(O)c(O)c1`, the figure is 16.1%; as for `CCOC(=O)/C(=C/c1ccc(OC)cc1)N(CC)CC`, 106%; as for `C[C@H]1[C@H](C)CC[C@]2(C(=O)N3CCN(C)CC3)CC[C@]3(C)C(=CC[C@@H]4[C@@]5(C)C/C(=C/c6cccnc6)C(=O)C(C)(C)[C@@H]5CC[C@]43C)[C@H]12`, -83.2% (active).
As for `CCN1C(=O)/C(=c2\sc3n(c2=O)C2C(NN=3)N(CC)C(=O)N2CC)c2ccccc21` (stereo not given), the figure is -13.5% (active); as for `O=c1c2cc(F)cc(Cl)c2sc2c(Cl)nc3ccccc3c12`, 99%.
